Inconclusive results are not listed. Activity calls are given as the source filed them. Calls follow the shape of the dose curve; as a rule, active = well fitted cell-killing curve with a large enough effect; inconclusive = small, poorly fitted or top-dose-only effect, or effect the other way; inactive = flat fitted curve, though single readings scatter.
Columns and labels:
Assay in all cases: Primary qHTS to identify gynecologic anti-cancer compounds using libraries of approved drugs and bioactive compounds (AID 1345084); also: nearly all actives have a fitted effect of over 55% in size
CAOV3 = settings: Gynecologic cancer cell panel viability, ATPlite luminescence, 48 h; series mostly up to 57.5 µM
How it was run: (§1)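 Five-concentration response, 48 h; readout is ATP-driven luciferase luminescence.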

CASKI = settings: Gynecologic cancer cell panel viability, ATPlite luminescence, 48 h; series mostly up to 57.5 µM
How it was run: as §1

Es-2 = settings: Gynecologic cancer cell panel viability, ATPlite luminescence, 48 h; series mostly up to 57.5 µM
How it was run: as §1

HeLa = settings: Gynecologic cancer cell panel viability, ATPlite luminescence, 48 h; series mostly up to 57.5 µM
How it was run: as §1

Hek293T = settings: Gynecologic cancer cell panel viability, ATPlite luminescence, 48 h, control line for the selectivity index; series mostly up to 57.5 µM
How it was run: as §1

JEG-3 = settings: Gynecologic cancer cell panel viability, ATPlite luminescence, 48 h; series mostly up to 57.5 µM
How it was run: as §1

OV90 = settings: Gynecologic cancer cell panel viability, ATPlite luminescence, 48 h; series mostly up to 57.5 µM
How it was run: as §1

PA-1 = settings: Gynecologic cancer cell panel viability, ATPlite luminescence, 48 h; series mostly up to 57.5 µM
How it was run: as §1

SKOV3 = settings: Gynecologic cancer cell panel viability, ATPlite luminescence, 48 h; series mostly up to 57.5 µM
How it was run: as §1

Tov-21-G = settings: Gynecologic cancer cell panel viability, ATPlite luminescence, 48 h; series mostly up to 57.5 µM
How it was run: as §1

Tov112D = settings: Gynecologic cancer cell panel viability, ATPlite luminescence, 48 h; series mostly up to 57.5 µM
How it was run: as §1
% is scaled to controls: 0 for no effect and ±100 for the full control effect.

C[C@@H]1O[C@@H](O[C@H]2[C@H](O)[C@@H](O)[C@H](OC[C@H]3O[C@@H](OC(=O)[C@]45CCC(C)(C)C[C@H]4C4=CCC6[C@@]7(C)C[C@H](O)[C@H](O[C@@H]8O[C@H](CO)[C@@H](O)[C@H](O)[C@H]8O)[C@@](C)(C(=O)O)C7CC[C@@]6(C)[C@]4(C)CC5)[C@H](O[C@@H]4O[C@H](CO)[C@@H](O)[C@H](O)[C@H]4O)[C@@H](O)[C@@H]3O)O[C@@H]2CO)[C@H](O)[C@H](O)[C@H]1O (stereo partly drawn)
inactive: activity change, negative = cytotoxicity (CAOV3) 11.2% [at 6.55 µM] | activity change, negative = cytotoxicity (CASKI) 9.67% [at 6.55 µM] | activity change, negative = cytotoxicity (Es-2) 9.17% [at 6.55 µM] | activity change, negative = cytotoxicity (HeLa) 0.162% [at 6.55 µM] | activity change, negative = cytotoxicity (Hek293T) 3.11% [at 6.55 µM] | activity change, negative = cytotoxicity (JEG-3) -3.92% [at 6.55 µM] | activity change, negative = cytotoxicity (OV90) 0.564% [at 6.55 µM] | activity change, negative = cytotoxicity (PA-1) 15.2% [at 6.55 µM] | activity change, negative = cytotoxicity (SKOV3) 8.21% [at 6.55 µM] | activity change, negative = cytotoxicity (Tov-21-G) 6.93% [at 6.55 µM] | activity change, negative = cytotoxicity (Tov112D) 5.3% [at 6.55 µM]

COc1ccc2c3c1O[C@H]1C[C@@H](O)C=C[C@@]31CCN(C)C2
inactive: Potency (CAOV3) | Potency (CASKI) | Potency (Es-2) | Potency (HeLa) | Potency (Hek293T) | Potency (JEG-3) | Potency (OV90) | Potency (PA-1) | Potency (SKOV3) | Potency (Tov-21-G) | Potency (Tov112D)

COc1cc(C/C(=C/NC(C)=O)N(CC(=O)Cc2ccccc2)C(C)=O)cc2c1OCO2
inactive: Potency (CAOV3) | Potency (CASKI) | Potency (Es-2) | Potency (HeLa) | Potency (Hek293T) | Potency (JEG-3) | Potency (OV90) | Potency (PA-1) | Potency (SKOV3) | Potency (Tov-21-G) | Potency (Tov112D)

CC(C)=CCc1ccc(Oc2c(O)cc(C)cc2CO)c(C(=O)O)c1O
inactive: Potency (CAOV3) | Potency (CASKI) | Potency (Es-2) | Potency (HeLa) | Potency (Hek293T) | Potency (JEG-3) | Potency (OV90) | Potency (PA-1) | Potency (SKOV3) | Potency (Tov-21-G) | Potency (Tov112D)

O=C1NCc2nc3ccccc3c(=O)n2C1Cc1c[nH]c2ccccc12 (stereo not drawn)
inactive: Potency (CAOV3) | Potency (CASKI) | Potency (Es-2) | Potency (HeLa) | Potency (Hek293T) | Potency (JEG-3) | Potency (OV90) | Potency (PA-1) | Potency (SKOV3) | Potency (Tov-21-G) | Potency (Tov112D)

COc1cc(C2OCC3C(c4ccc(OC5OC(CO)C(O)C(O)C5O)c(OC)c4)OCC23)ccc1O (stereo not drawn)
inactive: Potency (CAOV3) | Potency (CASKI) | Potency (Es-2) | Potency (HeLa) | Potency (Hek293T) | Potency (JEG-3) | Potency (OV90) | Potency (PA-1) | Potency (SKOV3) | Potency (Tov-21-G) | Potency (Tov112D)

COc1cc(C2Oc3c(OC)cc(/C=C/C(=O)OC[C@H]4O[C@@H](OC(C)(C)C(=O)O)[C@H](O)[C@@H](O)[C@@H]4O)cc3C2CO)ccc1O (stereo partly drawn)
inactive: Potency (CAOV3) | Potency (CASKI) | Potency (Es-2) | Potency (HeLa) | Potency (Hek293T) | Potency (JEG-3) | Potency (OV90) | Potency (PA-1) | Potency (SKOV3) | Potency (Tov-21-G) | Potency (Tov112D)

CC(C)c1ccc(CC(=O)N2CCC[C@@H](c3cccc(OC(C)(C)C(=O)O)c3)C2)cc1
inactive: Potency (CAOV3) | Potency (CASKI) | Potency (Es-2) | Potency (HeLa) | Potency (Hek293T) | Potency (JEG-3) | Potency (OV90) | Potency (PA-1) | Potency (SKOV3) | Potency (Tov-21-G) | Potency (Tov112D)

NS(=O)(=O)NCCNc1nonc1C(=Nc1ccc(F)c(Br)c1)NO
inactive: Potency (CAOV3) | Potency (CASKI) | Potency (Es-2) | Potency (HeLa) | Potency (Hek293T) | Potency (JEG-3) | Potency (OV90) | Potency (PA-1) | Potency (SKOV3) | Potency (Tov-21-G) | Potency (Tov112D)

C=C1C2=CC(O)C(C)C1(C)CC/C(C)=C/CCC1(C)OC1C2=O (stereo not drawn)
inactive: Potency (CAOV3) | Potency (CASKI) | Potency (Es-2) | Potency (HeLa) | Potency (Hek293T) | Potency (JEG-3) | Potency (OV90) | Potency (PA-1) | Potency (SKOV3) | Potency (Tov-21-G) | Potency (Tov112D)

CC(=O)c1c(O)cc2c(c1C)C(=O)CC(O)C2 (stereo not drawn)
inactive: Potency (CAOV3) | Potency (CASKI) | Potency (Es-2) | Potency (HeLa) | Potency (Hek293T) | Potency (JEG-3) | Potency (OV90) | Potency (PA-1) | Potency (SKOV3) | Potency (Tov-21-G) | Potency (Tov112D)

C=C1CCC2C(OC(=O)C2(O)COC(C)=O)C2C(=C)C(O)CC12 (stereo not drawn)
inactive: Potency (CAOV3) | Potency (CASKI) | Potency (Es-2) | Potency (HeLa) | Potency (Hek293T) | Potency (JEG-3) | Potency (OV90) | Potency (PA-1) | Potency (SKOV3) | Potency (Tov-21-G) | Potency (Tov112D)

C=C/C=C/[C@@H]1OC[C@H](/C=C/C=C/C)[C@H]1O
inactive: Potency (CAOV3) | Potency (CASKI) | Potency (Es-2) | Potency (HeLa) | Potency (Hek293T) | Potency (JEG-3) | Potency (OV90) | Potency (PA-1) | Potency (SKOV3) | Potency (Tov-21-G) | Potency (Tov112D)
